# Test results taken from ChEMBL document CHEMBL3433997, “St. Jude Leishmania screening dataset” (2016).
# Target: Solute carrier family 2, facilitated glucose transporter member 1 (Homo sapiens) (UniProt P11166)
# Test: ST_JUDE_LEISH: Cytotoxicity at 2uM final concentration against transgenic Leishmania Mexicana promastigotes LmGLUT1 that are glucose transport deficient and complemented with the human glucose transporter GLUT1. Activity is measured by DNA content using SYBR green in vitro
# Type: functional
# Solute carrier family 2, facilitated glucose transporter member 1 (Homo sapiens), sequence (P11166 whole entry): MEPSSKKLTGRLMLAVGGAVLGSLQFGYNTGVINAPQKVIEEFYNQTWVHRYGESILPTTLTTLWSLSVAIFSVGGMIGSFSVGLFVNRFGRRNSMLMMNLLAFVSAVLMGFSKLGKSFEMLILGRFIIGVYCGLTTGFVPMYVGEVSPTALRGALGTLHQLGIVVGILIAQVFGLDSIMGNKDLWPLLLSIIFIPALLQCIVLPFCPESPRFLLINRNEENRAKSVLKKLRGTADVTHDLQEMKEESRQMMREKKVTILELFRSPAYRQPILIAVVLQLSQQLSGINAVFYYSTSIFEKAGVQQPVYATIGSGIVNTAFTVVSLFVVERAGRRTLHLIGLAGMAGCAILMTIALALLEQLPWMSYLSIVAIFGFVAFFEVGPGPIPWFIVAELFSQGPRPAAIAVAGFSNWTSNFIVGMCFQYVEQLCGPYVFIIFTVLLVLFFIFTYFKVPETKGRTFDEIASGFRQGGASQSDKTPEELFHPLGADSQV
row,SMILES,inhibition
1,O=C(Nc1ccc(C(=O)N2CCN(CCN3CCN(c4cccc(C(F)(F)F)c4)CC3)CC2)cc1)c1ccc(OC(F)(F)F)cc1,-1.35%
2,COc1ccc(Nc2ncc3c(-c4cccc(NC(=O)Cc5cccc(F)c5)c4)c[nH]c3n2)cc1OC,5.69%
3,CCCCN(CCCC)CCOc1cc2c(cc1OC)CCN2C(=O)/C=C/c1ccccc1Cl,1.13%
4,O=C(NCCN1CCCC1)c1ccc(-c2ccc(-c3nc4cc(C(F)(F)F)ccc4[nH]3)s2)cc1,3.7%
5,CCCNCc1ccc(-c2ccc(CN(CCOC)C(=O)/C=C/c3ccccc3C)cc2)nc1,9.67%
6,COCCOc1cc(C)c(C2CCN(CCCCNC(=O)c3ccc(NC(=O)c4ccc(Cl)cc4)cc3)CC2)cc1C,8.26%
7,COc1cc2c(cc1OC)CC(NCCCCCCNCCc1ccc(Cl)cc1)CC2 (stereo not given),0.92%
8,c1ccc(-c2[nH]c3ccccc3c2CN2CCC(N3CCCCC3)CC2)nc1,-2.72%
9,Oc1ccc(CCNc2nc(NCc3ccccc3Oc3ccc(C(F)(F)F)cc3)nc(N3CCNCC3)n2)cc1,-0.98%
10,CC(=O)Nc1ccc(C(=O)N2CCN(c3ccnc4cc(Cl)ccc34)CC2)cc1,1.26%
11,Cc1nc(C)c(-c2ccc(S(=O)(=O)c3ccc(Cl)cc3)cc2)c(O)c1Br,4.93%
12,O=C(OCC1CCN(Cc2ccccc2)C1)c1ccc(Cl)cc1 (stereo not given),0.47%
13,CCn1c(-c2nonc2N)nc2c(Cl)ncc(O[C@H](CCN)c3ccccc3F)c21,58.6%
14,CN1CCN(c2ccnc3cc4c(cc23)N(C(=O)Nc2ccc3c(c2)CCCC3=O)CC4)CC1,1.37%
15,O=C(NC1CCN(c2ccnc(Nc3ccc(F)cc3)n2)C1)c1cc2ccccc2s1 (stereo not given),0.69%
16,CC(C)(C)[C@@H](Nc1ccc(C#N)c2ccccc12)C(=O)NC1(Cc2ccc(O)cc2)CCCC1,0.1%
17,COc1cccc(CNc2ncc(-c3ccsc3)c(-c3nccs3)n2)c1,-0.5%
18,CCCCNC(=O)C1CCCN(C(=O)c2ccc(O)c(-c3ccc(Cl)c(Cl)c3)c2)C1 (stereo not given),1.28%
19,Cc1ccc(F)c(OC2CCN(c3ccc(C(=O)NC4CC4)cn3)CC2)c1,0.56%
20,Cc1cc(NC(=O)c2coc3cc(F)c(N4CC(C)N(C)C(C)C4)cc23)cnc1-c1ccc(C#N)cc1 (stereo not given),0.22%

row,SMILES,inhibition
1,Cc1ccc(S(=O)(=O)N(CCCNCc2cccc(O)c2)c2ccccc2)cc1,9.85%
2,CC(C)C1CCc2nc(N)nc(N)c2C1 (stereo not given),2.52%
3,CCc1cn2c3c(cc(C(=O)N[C@@H](Cc4cccc(F)c4)[C@H](O)CNC4CCOCC4)cc13)N(C)S(=O)(=O)CC2,-0.16%
4,COc1cc(Cc2cnc(N)nc2N)cc(OCCCCc2nnn[nH]2)c1OC,-0.47%
5,CNc1ccc(CNCc2cccc(-c3ccc(-c4nc5cccc(C)c5[nH]4)s3)c2)cc1,8.15%
6,N#Cc1ccc(N(CCOc2ccc3c(c2)CCC(=O)N3)Cc2ccccc2C(F)(F)F)cc1C(F)(F)F,7.14%
7,O=C(Cn1c(CCc2cccc(F)c2F)cc(=O)c2ccccc21)N(CCN1CCCCC1)Cc1ccc(-c2ccc(C(F)(F)F)cc2)cc1,6.77%
8,Cn1nc(-c2cccc(CNCCc3cccs3)c2)c2cnc(NC3CCCC3)nc21,5.58%
9,Cc1cccc2nc(-c3cccc(-c4ccc(NC(=O)C5CCN(C)CC5)cc4)c3)[nH]c12,5.38%
10,CC(=O)Nc1ncc(C(=O)Nc2cccc(-c3cccc(-c4nc5ccccc5[nH]4)c3)c2)s1,1.58%
11,COc1cccc(-c2ccc(C(=O)NC3CCN(Cc4ccc(N(C)C)cc4)CC3)s2)c1,2.66%
12,COc1cc(Cc2cnc(N)nc2N)cc(OCCCCNS(=O)(=O)C(F)(F)F)c1OC,1.9%
13,Cc1cc(N[C@@H](CC(C)C)C(=O)NCCOc2ccccc2)nc(NCCc2ccc(F)cc2)n1,2.19%
14,CC(C)Nc1cc(C(=O)N[C@@H](Cc2ccccc2)[C@H](O)CNC(C)(C)c2cccc(C(F)(F)F)c2)cc(N2CCCCS2(=O)=O)c1,1.42%
15,COc1cc(C(=O)N2N=C(c3c(-c4ccccc4)c4cc(Br)ccc4[nH]c3=O)CC2c2cccc([N+](=O)[O-])c2)cc(OC)c1OC (stereo not given),3.48%
16,Cc1ccc(-c2nnc3c4ccccc4c(C)nn23)cc1S(=O)(=O)N1CCN(CCO)CC1,0.38%
17,O=C(NC1CCN(CC2(c3ccccc3)CCCC2)CC1)c1n[nH]cc1Cl,0.19%
18,N#Cc1ccc(OCCN(Cc2ccccc2C(F)(F)F)c2ccc(C#N)c(C(F)(F)F)c2)cc1,10.1%
19,COc1ccc(CNC(=O)NC2CCN(c3ccnc(Nc4ccc(F)cc4)n3)C2)cc1 (stereo not given),7.84%
20,CC(C)(C)c1ccc(CN2CCCCC(NC(=O)c3cc(-c4cccc(Cl)c4)cs3)C2)cc1 (stereo not given),-0.16%
